Outcome data for 84 compounds are collected here from PubChem BioAssay AID1053173 (Broad Institute, 2014).

Out of some 1,500 compounds screened, about 390 (26%) were called active. The rule behind the calls is not given here. Not all results are given here. Measured potencies and affinities stand elsewhere.

The target of the assay is Histone-lysine N-methyltransferase NSD2 (Homo sapiens) (UniProt O96028). Nature of the assay: blockers of NSD2 H4 peptide methylation – biochemical, AlphaScreen, cherry-picked samples, dose response (AID 1053173). The following applies: 120 min; series mostly up to 10 µM. For orientation: In Alpha technology, singlet oxygen from a donor bead excites a nearby acceptor bead.
Sequence of Histone-lysine N-methyltransferase NSD2 (Homo sapiens) (O96028 whole entry, looked up): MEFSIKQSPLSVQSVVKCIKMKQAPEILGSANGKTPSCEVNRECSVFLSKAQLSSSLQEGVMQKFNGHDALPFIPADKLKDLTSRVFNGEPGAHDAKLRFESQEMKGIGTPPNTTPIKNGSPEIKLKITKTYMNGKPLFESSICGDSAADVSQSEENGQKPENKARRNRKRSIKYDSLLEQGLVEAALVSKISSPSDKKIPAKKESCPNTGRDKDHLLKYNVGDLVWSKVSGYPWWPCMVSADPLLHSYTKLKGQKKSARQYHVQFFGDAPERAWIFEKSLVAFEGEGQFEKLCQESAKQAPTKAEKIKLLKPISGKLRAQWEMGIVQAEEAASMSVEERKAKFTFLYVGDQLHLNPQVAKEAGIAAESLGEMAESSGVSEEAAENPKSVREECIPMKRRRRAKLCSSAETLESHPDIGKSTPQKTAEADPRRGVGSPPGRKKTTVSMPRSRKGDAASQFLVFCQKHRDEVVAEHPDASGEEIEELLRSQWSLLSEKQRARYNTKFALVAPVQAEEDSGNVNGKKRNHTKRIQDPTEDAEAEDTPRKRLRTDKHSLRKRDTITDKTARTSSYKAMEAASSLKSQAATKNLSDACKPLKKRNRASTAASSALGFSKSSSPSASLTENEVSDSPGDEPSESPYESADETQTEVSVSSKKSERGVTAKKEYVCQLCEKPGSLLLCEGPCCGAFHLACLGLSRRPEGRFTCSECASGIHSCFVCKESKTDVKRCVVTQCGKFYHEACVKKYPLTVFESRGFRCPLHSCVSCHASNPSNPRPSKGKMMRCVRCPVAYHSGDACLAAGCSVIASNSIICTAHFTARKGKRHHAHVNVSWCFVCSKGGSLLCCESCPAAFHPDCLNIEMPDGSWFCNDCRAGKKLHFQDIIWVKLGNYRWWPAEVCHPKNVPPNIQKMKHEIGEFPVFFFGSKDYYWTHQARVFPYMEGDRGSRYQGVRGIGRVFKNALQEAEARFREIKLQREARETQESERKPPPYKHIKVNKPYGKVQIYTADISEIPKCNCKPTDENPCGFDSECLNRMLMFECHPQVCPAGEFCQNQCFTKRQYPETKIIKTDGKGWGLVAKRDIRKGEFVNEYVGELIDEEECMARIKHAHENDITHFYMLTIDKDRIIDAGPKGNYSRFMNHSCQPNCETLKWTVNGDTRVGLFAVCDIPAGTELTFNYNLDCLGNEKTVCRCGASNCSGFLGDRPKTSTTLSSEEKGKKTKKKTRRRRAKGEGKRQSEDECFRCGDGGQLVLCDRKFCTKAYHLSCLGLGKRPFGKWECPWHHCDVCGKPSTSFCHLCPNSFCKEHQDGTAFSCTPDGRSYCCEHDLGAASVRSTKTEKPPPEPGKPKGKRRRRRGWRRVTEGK
Take `Nc1nc(Nc2ccccc2F)nc(NCCO)c1[N+](=O)[O-]`: the compound was called inactive.
Next, `CCCCn1c(=O)[nH]c2nc3cc(N)ccc3nc2c1=O`: “inactive”; `COc1ccc(C(=O)NCc2nnc(SCC(=O)Nc3cc(C)cc(C)c3)o2)cc1OC`: “inactive”; `Cc1nnc(N/N=C/c2ccccc2O)n1N`: “inactive”.
In the case of `COc1ccc(/C=N/Nc2nnc(C)n2N)cc1OC` it was “inactive”.
In the case of `CN(C)S(=O)(=O)c1ccc(NC(=O)CCNC(=O)c2ccco2)cc1` it was “inactive”; in that of `CC(=O)c1cccc(NC(=O)CC2CCCC2)c1`, “inactive”; in that of `Cc1nc2ccc(S(=O)(=O)N3CCCCC3)cc2s1`, “inactive”.
On to `CC(=O)NCCN1C(=O)C2C3c4ccccc4C(c4ccccc43)C2C1=O` (centres undefined), for which the result was inactive.
In the case of `CCOC(=O)c1sc2nc(C)nc(NC3CCC(O)CC3)c2c1C` (centres undefined), the result was inactive.
Next, `CCCCC(=O)OCc1cn(-c2ccc(Cl)cc2)nn1`: “inactive”; `Cc1cccc(NC(=O)C2CCN(C(=O)NCc3ccccc3)CC2)c1C`: “inactive”.
For the compound `CN1C(=O)C(CCC(=O)O)NC1=S` (centres undefined), the compound was called inactive.
Next, `Cc1cccc(NC(=O)CSCC(=O)NCc2cccc(C(F)(F)F)c2)c1`: “inactive”; `O=C(NCCCO)c1ccc2nc(-c3ccco3)c(-c3ccco3)nc2c1`: “inactive”.
Next, `O=C(O)c1cc(-c2ccco2)nn1-c1ccc(Cl)cc1`: “inactive”; `O=C1CCN(Cc2ccccc2)N1`: “inactive”; `COc1ccc2c(c1)Cc1sc(NC(=O)c3cccs3)nc1-2`: “inactive”.
In the case of `COc1ccc(C(=O)OCC(=O)Nc2c(C)n(C)n(-c3ccccc3)c2=O)cc1` it was “inactive”.
Turning to `O=Nc1ccc(O)c2ncccc12`, the result was inactive.
Consider `Cc1ccc(C#N)c(SCc2ccccc2F)n1`, for which the outcome was inactive.
Next, `O=c1[nH]c(NCCO)c(N=Cc2ccccc2)c(=O)[nH]1`: “inactive”; `COc1ccc(C2CCc3cc4c(cc3C2=NOC(C)=O)OCO4)cc1OC` (centres undefined): “inactive”; `Cc1cc(C)n(CC(O)COc2c(C)cccc2C)n1` (centres undefined): “inactive”.
With `O=C(CN1CCOCC1)NCCNC(=O)CN1CCOCC1`, the compound was classed as inactive.
Next, `CCNC(=O)C1(C)CCCN(C(=O)c2ccc3ccccc3n2)C1` (centres undefined): “inactive”.
In the case of `NC(=O)COC(=O)c1ccc(Cl)c(S(=O)(=O)N2CCN(c3ccc(F)cc3)CC2)c1` it was “inactive”; in that of `COc1cc(NC(=O)c2ccccc2)c(OC)cc1NC(=O)CSc1[nH]c(=O)cc(C)c1C#N`, “inactive”; in that of `Cc1ccc(CC(=O)Nc2nncs2)cc1`, “inactive”.
Take `CCc1sc(C(=O)Nc2nc(C)cs2)cc1C`: the outcome was inactive.
For `Cc1ccc2cccc(OCc3ccc(Br)cc3)c2n1`, the outcome was inactive.
Next, `CC(Nc1ccc2ccccc2c1)C(=O)N/N=C/c1ccncc1` (centres undefined): “inactive”.
`Cc1sc2nc[nH]c(=S)c2c1-c1ccccc1`: the call was inactive.
Turning to `O=c1[nH]nc(Br)c(=O)n1C(c1ccccc1)c1ccccc1`, the compound was called inactive.
In the case of `O=C(CSc1nccn1-c1ccc(F)cc1)NCc1ccc(F)cc1` it was “inactive”; in that of `Cc1cccc2c(=O)c(C(=O)NCc3ccc(F)cc3)c[nH]c12`, “inactive”.
Consider `CN(Cc1nc2ccccc2c(=O)[nH]1)C(=O)c1cc2c(s1)CCCCC2`, for which the compound was called inactive.
Next, `O=C(O)COc1ccccc1/C=N/Nc1ccc(S(=O)(=O)Nc2ccc(Cl)cc2)cc1[N+](=O)[O-]`: “inactive”; `O=C(NNC(=S)Nc1ccccc1)c1ccco1`: “inactive”; `COc1ccc(CCC(=O)Nc2ccc(S(=O)(=O)Nc3nccc(C)n3)cc2)cc1`: “inactive”.
For the compound `O=C(/C=C/c1ccco1)N(c1ccccn1)c1ccccn1`, the compound was classed as inactive.
Consider `Cc1cc(NS(=O)(=O)c2ccc(NC(=O)CSc3nnc(-c4ccncc4)n3Cc3ccco3)cc2)nc(C)n1`, for which the call was inactive.
Consider `O=C(Nc1ccccc1C(=O)O)c1cncc(Br)c1`, for which the compound was classed as inactive.
In the case of `Cn1c(N)c(C#N)c2c(c1=S)CSC(C)(C)C2` it was “inactive”; in that of `CCN(C(=O)/C=C/c1ccc2c(c1)OCO2)c1ccccc1`, “inactive”; in that of `CC(=O)Nc1ccc(S(=O)(=O)NCCSCc2c(Cl)cccc2Cl)cc1`, “inactive”.
As for `NS(=O)(=O)c1ccc(N/N=C/c2ccc(O)c(O)c2O)c([N+](=O)[O-])c1`, the compound was classed as inactive.
In the case of `CCCCn1c(NS(=O)(=O)c2ccccc2)c(S(=O)(=O)c2ccc(C)cc2)c2nc3ccccc3nc21` it was “inactive”.
As for `N#Cc1c(N)n(-c2ccc(C(=O)O)cc2)c2nc3ccccc3nc12`, the compound was classed as inactive.
As for `N#Cc1c2nc3ccccc3nc2n2cc(NC(=O)c3ccc(F)cc3)ccc12`, the compound was classed as inactive.
Next, `CCCCn1c(Cn2nc(C(=O)O)c3ccccc3c2=O)nc2cc(S(N)(=O)=O)ccc21`: “inactive”.
As for `CCOC(=O)c1nnn(-c2nonc2OC)c1-c1ccccc1`, the compound was classed as inactive.
As for `C=CCn1c(NS(=O)(=O)c2ccccc2)c(S(=O)(=O)c2ccc(C)cc2)c2nc3ccccc3nc21`, the compound was called inactive.
`COc1ccccc1N1CCN(C2CCN(C(=O)c3cccc(F)c3)CC2)CC1`: the result was inactive.
On to `Cc1cccc(NCCNc2cccc(C)c2)c1`, for which the compound was classed as inactive.
Next, `COc1cnc(-c2ccccn2)nc1Oc1cccc(C(F)(F)F)c1`: “inactive”.
On to `COc1cccc(CNC(=O)CSc2nnc3c(n2)[nH]c2ccccc23)c1`, for which the outcome was inactive.
Turning to `CCOc1ccc(S(=O)(=O)N2CCCC(C(=O)NCCN3CCOCC3)C2)cc1Cl` (centres undefined), the result was inactive.
`CNC(=O)COC(=O)/C=C/c1cccs1`: the call was inactive.
Turning to `Cc1ccc(S(=O)(=O)N2CCC(NC(=O)c3cccnc3)CC2)cc1Cl`, the call was inactive.
Consider `COc1cccc(C(C(=O)NC2CCCC2)N(C(=O)c2csnn2)C2CC2)c1` (centres undefined), for which the result was inactive.
Consider `CCc1c(C)nc2ncnn2c1Nc1ccc(C)cc1`, for which the compound was called inactive.
For the compound `CCC(=O)N1CCN(c2ccc(Cl)cc2NC(=O)c2ccc(Br)o2)CC1`, the call was inactive.
Next, `Nc1nc(COC(=O)c2ccco2)nc(Nc2ccccc2)n1`: “inactive”; `COc1ccccc1N1CCN(S(=O)(=O)CCNC(=O)c2ccc(Br)o2)CC1`: “inactive”.
In the case of `CCCCn1nnc(NC(=O)c2ccco2)n1` it was “inactive”; in that of `Cc1cc(C)n(-c2nc(NCC(C)O)c3c4c(sc3n2)COC(C)(C)C4)n1` (centres undefined), “inactive”.
Next, `CC(=O)C1=C(O)C(=O)N(CCc2c[nH]c3ccccc23)C1c1ccco1` (centres undefined): “inactive”.
Consider `Oc1cccc2c(NC(=S)Nc3ccc(OC(F)F)cc3)cccc12`, for which the compound was called inactive.
With `COc1ccc(-c2nnc(SCC(=O)c3ccc(O)cc3O)o2)cc1`, the outcome was inactive.
Take `CCCc1cc(=O)[nH]c(SCc2cc(=O)oc3cc(C)c(C(C)C)cc23)n1`: the call was inactive.
For the compound `CC(=O)c1ccc(N2CCN(C(=O)[C@H](C)NC(=O)c3ccccc3Cl)CC2)cc1`, the call was inactive.
Turning to `COc1cc(-c2nnn(Cc3ccccc3C)n2)cc(OC)c1OC`, the call was inactive.
For `O=C1Nc2cc(C(=O)N3CCC(N4CCCCC4)CC3)ccc2S/C1=C\c1ccccc1`, the compound was called inactive.
Next, `CCCc1[nH]n(-c2nc3ccccc3s2)c(=O)c1C=NCCCN(CC)CC`: “inactive”.
Next, `O=C(CSc1ccc(-c2cccnc2)nn1)N1CCCC1`: “inactive”.
Turning to `CCn1c(-c2cc3c(C(F)(F)F)nn(C)c3s2)n[nH]c1=S`, the outcome was inactive.
`Cc1ccc(Sc2ncccc2C(N)=O)cc1`: the compound was classed as inactive.
Next, `Cc1cc(C)cc(NC(=O)C2C3C=CC4(O3)C2C(=O)N(CCCN2CCCC2)C4C(=O)NC2CCCC(C)C2C)c1` (centres undefined): “inactive”.
As to `CCOC(=O)Cn1ncc(-c2ccccc2)c1N`, the compound was classed as inactive.
For `Cc1cc(-c2ccc(C)c(S(=O)(=O)N3CCN(c4ccccn4)CC3)c2)on1`, the call was inactive.
With `C/C(=C\C(=O)c1ccccc1)Nc1ccc(O)cc1`, the compound was called inactive.
Next, `Clc1cccc(N2CCN(CCCN3CCN(c4ccccc4)CC3)CC2)c1`: “inactive”.
On to `Fc1ccccc1NC(=S)Nc1cccc2cnccc12`, for which the call was inactive.
